Assay results published in ChEMBL document CHEMBL1961873, “Compounds: GSK PKIS; Assays: Nanosyn kinase panel” (2012).
“And” between values parts separate entries of the source, which are not always exact repeats. Equal values may be shown once.

Experiments:
[1] = biological target: T1, Mitogen-activated protein kinase 12 (Homo sapiens) (UniProt P53778); conditions: at 1 µM;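 note: values are averaged p38gamma kinase inhibition readings, compounds tested at 1 µM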
T1 sequence (whole entry): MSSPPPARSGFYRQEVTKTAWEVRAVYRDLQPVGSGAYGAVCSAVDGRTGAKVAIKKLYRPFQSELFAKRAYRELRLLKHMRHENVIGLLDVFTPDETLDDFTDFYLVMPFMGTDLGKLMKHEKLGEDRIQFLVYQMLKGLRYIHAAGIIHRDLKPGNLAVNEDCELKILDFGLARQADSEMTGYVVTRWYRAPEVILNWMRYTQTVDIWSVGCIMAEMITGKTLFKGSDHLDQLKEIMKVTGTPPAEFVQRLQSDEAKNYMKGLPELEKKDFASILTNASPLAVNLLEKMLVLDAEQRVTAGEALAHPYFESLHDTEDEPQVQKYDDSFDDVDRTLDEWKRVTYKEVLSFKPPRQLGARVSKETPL

[2] = biological target: SRSF protein kinase 1 (Homo sapiens) (UniProt Q96SB4); conditions: at 0.1 µM
[3] = biological target: SRSF protein kinase 1 (Homo sapiens) (UniProt Q96SB4); conditions: at 1 µM
[4] = biological target: Phosphatidylinositol 4,5-bisphosphate 3-kinase catalytic subunit alpha isoform (Homo sapiens) (UniProt P42336); conditions: at 0.1 µM
[5] = biological target: Phosphatidylinositol 4,5-bisphosphate 3-kinase catalytic subunit alpha isoform (Homo sapiens) (UniProt P42336); conditions: at 1 µM
[6] = biological target: T2, Phosphatidylinositol 4,5-bisphosphate 3-kinase catalytic subunit delta isoform (Homo sapiens) (UniProt O00329); conditions: at 0.1 µM
T2 sequence (whole entry): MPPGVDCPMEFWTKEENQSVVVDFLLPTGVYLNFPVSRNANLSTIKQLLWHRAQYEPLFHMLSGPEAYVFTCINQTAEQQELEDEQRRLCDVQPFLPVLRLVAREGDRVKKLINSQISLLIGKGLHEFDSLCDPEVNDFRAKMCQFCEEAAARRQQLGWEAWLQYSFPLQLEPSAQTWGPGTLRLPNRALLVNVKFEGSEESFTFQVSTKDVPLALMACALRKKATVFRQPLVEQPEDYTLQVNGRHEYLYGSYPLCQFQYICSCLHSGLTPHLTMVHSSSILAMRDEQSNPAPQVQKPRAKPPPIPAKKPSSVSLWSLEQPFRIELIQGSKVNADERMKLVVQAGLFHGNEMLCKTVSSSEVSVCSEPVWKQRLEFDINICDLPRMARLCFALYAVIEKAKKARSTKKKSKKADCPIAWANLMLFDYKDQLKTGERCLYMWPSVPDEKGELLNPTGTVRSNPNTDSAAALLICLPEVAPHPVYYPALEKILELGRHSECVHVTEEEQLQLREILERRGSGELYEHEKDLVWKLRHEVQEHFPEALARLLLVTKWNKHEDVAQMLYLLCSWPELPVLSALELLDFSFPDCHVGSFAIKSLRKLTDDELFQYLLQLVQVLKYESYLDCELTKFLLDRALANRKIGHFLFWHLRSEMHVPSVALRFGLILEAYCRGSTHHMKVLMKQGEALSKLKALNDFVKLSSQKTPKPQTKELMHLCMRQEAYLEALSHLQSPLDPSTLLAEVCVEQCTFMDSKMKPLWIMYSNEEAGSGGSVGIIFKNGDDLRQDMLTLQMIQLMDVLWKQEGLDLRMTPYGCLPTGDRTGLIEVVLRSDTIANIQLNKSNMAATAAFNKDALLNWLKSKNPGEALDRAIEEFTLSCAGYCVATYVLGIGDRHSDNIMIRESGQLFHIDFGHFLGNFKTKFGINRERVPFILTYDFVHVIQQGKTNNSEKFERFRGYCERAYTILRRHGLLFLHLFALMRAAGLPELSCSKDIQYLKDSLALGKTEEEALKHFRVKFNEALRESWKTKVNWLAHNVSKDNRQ

[7] = biological target: T2, Phosphatidylinositol 4,5-bisphosphate 3-kinase catalytic subunit delta isoform (Homo sapiens); conditions: at 1 µM
[8] = biological target: Phosphatidylinositol 4-kinase beta (Homo sapiens) (UniProt Q9UBF8); conditions: at 0.1 µM
[9] = biological target: Phosphatidylinositol 4-kinase beta (Homo sapiens) (UniProt Q9UBF8); conditions: at 1 µM
[10] = biological target: Sphingosine kinase 1 (Homo sapiens) (UniProt Q9NYA1); conditions: at 0.1 µM
[11] = biological target: Sphingosine kinase 1 (Homo sapiens) (UniProt Q9NYA1); conditions: at 1 µM
[12] = biological target: T3, Sphingosine kinase 2 (Homo sapiens) (UniProt Q9NRA0); conditions: at 0.1 µM
T3 sequence (whole entry): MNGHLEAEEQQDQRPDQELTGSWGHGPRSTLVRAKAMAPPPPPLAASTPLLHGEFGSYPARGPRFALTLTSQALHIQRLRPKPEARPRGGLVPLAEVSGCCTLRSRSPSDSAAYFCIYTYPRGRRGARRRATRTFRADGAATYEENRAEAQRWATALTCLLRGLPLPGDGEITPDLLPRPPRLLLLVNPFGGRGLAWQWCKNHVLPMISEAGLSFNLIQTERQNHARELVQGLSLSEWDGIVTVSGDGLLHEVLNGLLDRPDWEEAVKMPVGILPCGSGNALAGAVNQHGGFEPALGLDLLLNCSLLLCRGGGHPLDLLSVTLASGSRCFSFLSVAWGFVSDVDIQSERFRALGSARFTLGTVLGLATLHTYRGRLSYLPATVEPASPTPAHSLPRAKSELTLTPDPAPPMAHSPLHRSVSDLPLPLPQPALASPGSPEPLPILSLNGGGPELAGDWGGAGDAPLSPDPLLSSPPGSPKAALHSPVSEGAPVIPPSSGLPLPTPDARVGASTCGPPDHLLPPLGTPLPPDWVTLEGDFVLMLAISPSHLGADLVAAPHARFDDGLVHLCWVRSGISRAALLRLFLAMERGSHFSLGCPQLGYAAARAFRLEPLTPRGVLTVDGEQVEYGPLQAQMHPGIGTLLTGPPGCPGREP

[13] = biological target: T3, Sphingosine kinase 2 (Homo sapiens); conditions: at 1 µM
[14] = biological target: Casein kinase II subunit alpha (Homo sapiens) (UniProt P68400); conditions: at 0.1 µM
[15] = biological target: Casein kinase II subunit alpha (Homo sapiens) (UniProt P68400); conditions: at 1 µM
[16] = biological target: T4, Inhibitor of nuclear factor kappa-B kinase subunit alpha (Homo sapiens) (UniProt O15111); conditions: at 0.1 µM
T4 sequence (whole entry): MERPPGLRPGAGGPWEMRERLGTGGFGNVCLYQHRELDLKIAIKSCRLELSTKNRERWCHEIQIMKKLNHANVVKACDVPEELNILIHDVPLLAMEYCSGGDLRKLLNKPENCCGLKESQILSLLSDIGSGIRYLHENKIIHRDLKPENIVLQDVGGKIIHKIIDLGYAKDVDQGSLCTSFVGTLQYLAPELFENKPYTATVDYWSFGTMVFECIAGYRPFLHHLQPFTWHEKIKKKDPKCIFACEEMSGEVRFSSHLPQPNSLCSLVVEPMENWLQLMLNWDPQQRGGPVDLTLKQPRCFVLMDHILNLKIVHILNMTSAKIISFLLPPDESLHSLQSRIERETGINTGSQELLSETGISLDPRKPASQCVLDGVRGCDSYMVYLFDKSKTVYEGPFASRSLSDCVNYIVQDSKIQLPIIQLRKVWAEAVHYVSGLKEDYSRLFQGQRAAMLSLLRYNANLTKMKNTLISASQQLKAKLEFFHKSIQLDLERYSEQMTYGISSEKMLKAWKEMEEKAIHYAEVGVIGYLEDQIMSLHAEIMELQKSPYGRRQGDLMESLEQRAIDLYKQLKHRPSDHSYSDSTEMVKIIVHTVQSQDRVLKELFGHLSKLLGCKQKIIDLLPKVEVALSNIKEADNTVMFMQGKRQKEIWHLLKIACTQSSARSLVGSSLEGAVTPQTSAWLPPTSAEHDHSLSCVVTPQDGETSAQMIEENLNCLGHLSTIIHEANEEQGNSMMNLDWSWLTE

[17] = biological target: T4, Inhibitor of nuclear factor kappa-B kinase subunit alpha (Homo sapiens); conditions: at 1 µM
[18] = biological target: T5, Inhibitor of nuclear factor kappa-B kinase subunit beta (Homo sapiens) (UniProt O14920); conditions: at 0.1 µM
T5 sequence (whole entry): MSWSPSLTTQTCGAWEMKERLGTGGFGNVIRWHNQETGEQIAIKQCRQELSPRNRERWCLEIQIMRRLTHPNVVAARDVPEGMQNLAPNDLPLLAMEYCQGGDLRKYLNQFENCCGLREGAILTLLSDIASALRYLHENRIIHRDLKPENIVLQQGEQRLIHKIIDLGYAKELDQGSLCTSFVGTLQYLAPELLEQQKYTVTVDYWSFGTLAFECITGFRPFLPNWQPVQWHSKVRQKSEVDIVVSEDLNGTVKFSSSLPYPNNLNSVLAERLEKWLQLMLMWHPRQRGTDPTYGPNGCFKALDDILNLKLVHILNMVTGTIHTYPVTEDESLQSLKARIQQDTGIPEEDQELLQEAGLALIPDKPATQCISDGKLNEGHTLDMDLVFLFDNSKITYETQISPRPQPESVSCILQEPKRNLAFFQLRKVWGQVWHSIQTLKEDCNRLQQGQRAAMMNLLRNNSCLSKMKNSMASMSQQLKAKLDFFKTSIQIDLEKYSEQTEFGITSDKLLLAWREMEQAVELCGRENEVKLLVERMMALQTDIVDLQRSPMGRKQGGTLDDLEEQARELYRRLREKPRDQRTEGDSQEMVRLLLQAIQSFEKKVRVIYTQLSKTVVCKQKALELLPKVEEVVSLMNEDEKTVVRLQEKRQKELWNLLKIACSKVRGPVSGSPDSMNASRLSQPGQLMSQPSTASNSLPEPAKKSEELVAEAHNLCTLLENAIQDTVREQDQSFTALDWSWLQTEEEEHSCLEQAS

[19] = biological target: T5, Inhibitor of nuclear factor kappa-B kinase subunit beta (Homo sapiens); conditions: at 1 µM
[20] = biological target: T6, Inhibitor of nuclear factor kappa-B kinase subunit epsilon (Homo sapiens) (UniProt Q14164); conditions: at 0.1 µM;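 note: mean inhibition of IKKε reported, from the GSK PKIS dataset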
T6 sequence (whole entry): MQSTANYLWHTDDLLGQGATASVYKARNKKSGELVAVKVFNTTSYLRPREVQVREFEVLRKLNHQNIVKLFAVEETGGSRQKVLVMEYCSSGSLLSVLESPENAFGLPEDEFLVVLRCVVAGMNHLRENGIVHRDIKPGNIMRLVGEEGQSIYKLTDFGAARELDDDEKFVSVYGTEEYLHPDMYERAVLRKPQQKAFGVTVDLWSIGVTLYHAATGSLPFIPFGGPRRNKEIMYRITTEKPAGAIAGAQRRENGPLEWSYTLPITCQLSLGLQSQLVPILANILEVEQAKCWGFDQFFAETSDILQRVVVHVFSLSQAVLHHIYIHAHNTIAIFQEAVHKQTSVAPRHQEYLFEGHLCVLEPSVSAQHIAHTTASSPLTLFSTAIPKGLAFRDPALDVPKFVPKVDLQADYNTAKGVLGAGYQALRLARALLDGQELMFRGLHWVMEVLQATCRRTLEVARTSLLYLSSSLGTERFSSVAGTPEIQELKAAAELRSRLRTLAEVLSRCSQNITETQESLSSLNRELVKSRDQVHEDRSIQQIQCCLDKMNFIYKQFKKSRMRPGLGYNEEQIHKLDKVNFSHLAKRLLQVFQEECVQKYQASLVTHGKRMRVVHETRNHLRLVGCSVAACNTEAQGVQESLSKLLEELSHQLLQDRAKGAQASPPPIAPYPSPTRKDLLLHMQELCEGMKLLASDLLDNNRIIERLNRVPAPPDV

Chain of Phosphatidylinositol 4-kinase beta (Homo sapiens) (Q9UBF8 2-816 limits assumed): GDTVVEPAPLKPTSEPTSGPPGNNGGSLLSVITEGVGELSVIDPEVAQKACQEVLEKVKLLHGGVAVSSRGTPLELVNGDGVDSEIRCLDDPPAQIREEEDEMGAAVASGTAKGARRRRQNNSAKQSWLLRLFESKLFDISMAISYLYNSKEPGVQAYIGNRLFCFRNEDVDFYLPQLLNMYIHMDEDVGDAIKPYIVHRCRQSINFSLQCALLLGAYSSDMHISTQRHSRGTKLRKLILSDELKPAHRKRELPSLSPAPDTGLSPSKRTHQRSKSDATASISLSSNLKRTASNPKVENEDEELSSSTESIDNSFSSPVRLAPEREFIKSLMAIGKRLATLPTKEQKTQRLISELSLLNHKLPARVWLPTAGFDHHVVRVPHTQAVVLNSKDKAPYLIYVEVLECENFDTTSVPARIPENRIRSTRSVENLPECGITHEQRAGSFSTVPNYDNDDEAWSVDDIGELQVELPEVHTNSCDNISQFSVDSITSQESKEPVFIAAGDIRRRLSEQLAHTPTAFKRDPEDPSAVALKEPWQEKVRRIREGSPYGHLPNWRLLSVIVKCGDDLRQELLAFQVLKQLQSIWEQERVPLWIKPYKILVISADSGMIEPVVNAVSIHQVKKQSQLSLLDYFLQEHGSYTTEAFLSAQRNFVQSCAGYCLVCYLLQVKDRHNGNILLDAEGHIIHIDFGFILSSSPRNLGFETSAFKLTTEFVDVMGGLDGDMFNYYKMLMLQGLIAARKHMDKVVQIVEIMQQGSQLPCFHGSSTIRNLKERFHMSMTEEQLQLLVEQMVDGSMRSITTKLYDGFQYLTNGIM
Chain of Phosphatidylinositol 4,5-bisphosphate 3-kinase catalytic subunit alpha isoform (Homo sapiens) (P42336 whole entry, canonical isoform): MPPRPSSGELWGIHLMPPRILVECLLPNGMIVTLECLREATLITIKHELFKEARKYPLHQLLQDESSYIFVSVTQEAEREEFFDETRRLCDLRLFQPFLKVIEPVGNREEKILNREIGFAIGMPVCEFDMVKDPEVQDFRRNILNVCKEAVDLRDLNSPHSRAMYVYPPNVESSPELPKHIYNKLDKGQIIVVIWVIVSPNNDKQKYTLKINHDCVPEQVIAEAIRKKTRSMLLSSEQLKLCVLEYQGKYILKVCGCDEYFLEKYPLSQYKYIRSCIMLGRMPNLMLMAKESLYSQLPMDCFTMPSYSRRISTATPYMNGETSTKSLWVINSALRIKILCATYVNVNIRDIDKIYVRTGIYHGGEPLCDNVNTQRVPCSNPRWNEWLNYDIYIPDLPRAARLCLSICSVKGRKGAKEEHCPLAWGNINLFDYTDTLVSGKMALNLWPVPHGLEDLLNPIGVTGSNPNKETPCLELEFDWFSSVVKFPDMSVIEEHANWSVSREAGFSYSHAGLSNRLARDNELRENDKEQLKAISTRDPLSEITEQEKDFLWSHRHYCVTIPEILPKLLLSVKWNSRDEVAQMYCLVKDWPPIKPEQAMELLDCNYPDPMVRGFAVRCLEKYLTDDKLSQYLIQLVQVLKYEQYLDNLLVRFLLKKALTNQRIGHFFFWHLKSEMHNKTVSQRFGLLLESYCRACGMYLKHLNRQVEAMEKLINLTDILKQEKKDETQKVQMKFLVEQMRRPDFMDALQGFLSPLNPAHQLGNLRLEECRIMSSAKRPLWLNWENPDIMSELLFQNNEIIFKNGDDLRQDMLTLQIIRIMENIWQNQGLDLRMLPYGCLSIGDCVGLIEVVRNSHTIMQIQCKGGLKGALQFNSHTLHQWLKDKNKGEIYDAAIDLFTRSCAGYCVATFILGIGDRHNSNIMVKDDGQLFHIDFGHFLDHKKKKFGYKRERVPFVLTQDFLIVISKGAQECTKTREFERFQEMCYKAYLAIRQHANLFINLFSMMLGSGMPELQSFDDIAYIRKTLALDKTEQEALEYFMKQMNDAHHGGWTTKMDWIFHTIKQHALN
Chain of SRSF protein kinase 1 (Homo sapiens) (Q96SB4 whole entry, canonical isoform): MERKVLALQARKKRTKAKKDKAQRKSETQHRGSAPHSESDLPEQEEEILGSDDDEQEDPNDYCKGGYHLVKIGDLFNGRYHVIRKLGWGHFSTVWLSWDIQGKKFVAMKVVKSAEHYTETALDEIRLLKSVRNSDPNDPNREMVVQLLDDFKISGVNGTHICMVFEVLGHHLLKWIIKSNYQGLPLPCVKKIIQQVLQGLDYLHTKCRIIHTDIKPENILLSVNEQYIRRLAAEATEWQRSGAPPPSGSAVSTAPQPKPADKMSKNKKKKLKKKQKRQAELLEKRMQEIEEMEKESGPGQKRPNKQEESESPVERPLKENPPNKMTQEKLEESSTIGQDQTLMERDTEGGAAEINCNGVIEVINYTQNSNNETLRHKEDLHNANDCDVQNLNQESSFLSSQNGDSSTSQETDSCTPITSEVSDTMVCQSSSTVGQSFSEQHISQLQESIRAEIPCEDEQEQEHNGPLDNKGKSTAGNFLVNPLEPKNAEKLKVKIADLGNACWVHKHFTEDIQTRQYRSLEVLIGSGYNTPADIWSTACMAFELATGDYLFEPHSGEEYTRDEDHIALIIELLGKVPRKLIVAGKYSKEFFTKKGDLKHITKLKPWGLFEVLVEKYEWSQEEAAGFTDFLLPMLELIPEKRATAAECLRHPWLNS
Chain of Sphingosine kinase 1 (Homo sapiens) (Q9NYA1 whole entry): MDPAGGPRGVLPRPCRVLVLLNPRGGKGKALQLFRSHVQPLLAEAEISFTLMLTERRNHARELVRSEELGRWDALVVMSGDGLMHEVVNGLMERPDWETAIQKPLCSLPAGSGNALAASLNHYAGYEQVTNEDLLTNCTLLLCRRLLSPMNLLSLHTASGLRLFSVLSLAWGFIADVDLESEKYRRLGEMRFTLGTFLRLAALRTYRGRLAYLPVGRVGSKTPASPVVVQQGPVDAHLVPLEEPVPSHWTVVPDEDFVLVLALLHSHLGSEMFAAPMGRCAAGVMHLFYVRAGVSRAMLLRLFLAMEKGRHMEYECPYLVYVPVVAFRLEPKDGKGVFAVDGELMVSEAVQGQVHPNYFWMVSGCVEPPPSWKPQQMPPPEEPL
Chain of Casein kinase II subunit alpha (Homo sapiens) (P68400 whole entry, looked up): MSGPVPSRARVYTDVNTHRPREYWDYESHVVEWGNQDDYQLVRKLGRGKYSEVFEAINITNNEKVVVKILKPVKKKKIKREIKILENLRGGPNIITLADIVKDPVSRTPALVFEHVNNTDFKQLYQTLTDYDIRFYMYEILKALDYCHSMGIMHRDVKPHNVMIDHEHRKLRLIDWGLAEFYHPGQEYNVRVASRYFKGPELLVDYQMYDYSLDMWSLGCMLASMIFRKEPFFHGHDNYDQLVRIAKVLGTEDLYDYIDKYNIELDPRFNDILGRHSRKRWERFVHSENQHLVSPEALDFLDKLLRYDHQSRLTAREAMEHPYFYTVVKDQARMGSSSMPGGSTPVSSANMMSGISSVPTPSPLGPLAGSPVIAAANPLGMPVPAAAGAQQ

Row | Structure (SMILES) | inhibition [1] | inhibition [2] | inhibition [3] | inhibition [4] | inhibition [5] | inhibition [6] | inhibition [7] | inhibition [8] | inhibition [9] | inhibition [10] | inhibition [11] | inhibition [12] | inhibition [13] | inhibition [14] | inhibition [15] | inhibition [16] | inhibition [17] | inhibition [18] | inhibition [19] | inhibition [20]
1 | O=C(O[C@H]1CN[C@H](C#Cc2cc3ncnc(Nc4ccc5c(ccn5Cc5cc(F)ccc5F)c4)c3s2)C1)N1CCOCC1 | 3.26% | -2.77% | -4.63% | 3.72% | 9.95% | 2.02% | 7.62% | -3.81% | -0.39% | 3.05% | -2.46% | 0% | 1.37% | 7.47% | 0.25% | 8.85% | 10.1% | 7.42% | 9.24% | 6.23%
2 | CN1CCC(C(=O)Nc2n[nH]c3nc(-c4ccc(O)cc4)c(Br)cc23)CC1 | 7.35% and 7.26% | -0.9% and -1.12% | 0.97% and -0.81% | 4.19% and 1.14% | 2.06% and 2.14% | 1.92% and 0.51% | 1.89% and 0.99% | 2.14% | -0.62% and 1.07% | 1.72% and 4.51% | 0.24% and -1.35% | 0.67% and 1.32% | 1.49% and 0% | 6.41% and 0.96% | 13.3% and 1.03% | 1.72% and -1.22% | -1.54% and 2.39% | 6.9% and 3.32% | 12.8% and 4.3% | 8.54% and 3.19%
3 | CNC(=O)c1ncccc1Nc1nc(Nc2cc3c(cc2OC)CCCN3C(=O)CN(C)C)nc2[nH]ccc12 | 2.94% | -1.98% | -0.43% | 3.55% | 1.58% | 1.46% | 4.15% | -2.24% | 1.56% | 3.95% | -0.03% | -0.11% | -1.01% | 6.76% | 22.8% | 12.9% | 7.49% | 2.85% | -0.65% | 5.04%
4 | O=C(O[C@H]1CN[C@H](C#Cc2cc3ncnc(Nc4ccc5c(cnn5Cc5ccccc5)c4)c3s2)C1)N1CCOCC1 | -0.96% | -2.05% | -3.6% | -1.75% | 7.49% | 0.29% | 9.02% | 1.41% | 2.11% | 2.86% | -0.72% | 0.71% | -0.03% | -2.6% | 1.05% | 1.12% | -2.78% | -1.3% | -0.9% | -7.28%
5 | CN1CCN(Cc2ccc(-c3cc4ncnc(Nc5ccc(OCc6cccc(F)c6)c(Cl)c5)c4s3)o2)CC1 | 2.94% and 2.8% | -2.39% and -1.61% | -2.07% and 0.69% | 1.34% and 4.72% | 2.47% and 5.81% | 1.29% and 2.75% | 3.39% and 4.31% | 0.91% | 1.06% | 10.5% and 0.88% | 3.16% and -4.57% | 0.42% and -0.46% | 2.36% and -0.62% | 12.7% and 7.35% | 3.7% and 10.5% | 4.53% and 11.4% | 2.93% and 6.95% | 2.82% and 5.97% | 3.27% and 6.18% | 3.75% and 4.88%
